# Laboratory results as given in PMC7862700, “An all-to-all approach to the identification of sequence-specific readers for epigenetic DNA modifications on cytosine”.
# Assays:
# Assay in all cases: DAPPL (digital affinity profiling via proximity ligation, sequencing); 10 mM Tris-HCl pH 7.5, 50 mM NaCl, 1 mM DTT, 4% glycerol, room temperature, 30 min; GST-TFs on glutathione beads, 16-mer random dsDNA library, 0.1% formaldehyde crosslink after washing; high values mean tight binding
# FLI1 = molecular target: T1, FLI1 (Homo sapiens, UniProt Q01543 1-452); details: protein: recombinant; tags: N-terminal GST; dsDNA, one strand shown
# T1 sequence: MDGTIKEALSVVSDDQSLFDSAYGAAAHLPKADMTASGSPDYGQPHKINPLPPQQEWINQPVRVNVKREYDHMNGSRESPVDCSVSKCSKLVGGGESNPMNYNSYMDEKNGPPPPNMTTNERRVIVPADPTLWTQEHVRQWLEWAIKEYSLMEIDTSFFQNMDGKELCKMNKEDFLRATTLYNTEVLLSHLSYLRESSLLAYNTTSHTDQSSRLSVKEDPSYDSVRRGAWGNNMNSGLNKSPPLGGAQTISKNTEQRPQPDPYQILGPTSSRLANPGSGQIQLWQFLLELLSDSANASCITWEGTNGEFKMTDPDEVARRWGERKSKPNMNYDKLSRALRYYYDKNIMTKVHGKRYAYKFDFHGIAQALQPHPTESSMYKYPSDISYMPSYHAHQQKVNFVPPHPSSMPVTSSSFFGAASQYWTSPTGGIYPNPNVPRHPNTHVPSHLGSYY
# How it was run: (§1)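 Sequencing on an Illumina NextSeq500 followed washing, crosslinking with 0.1% formaldehyde, proximity ligation (BsaI/T4 ligase, 1 h, 37 °C) and PCR amplification of pools that had been incubated for 30 min at room temperature with 200 nmole of a random double-stranded 16-mer DNA library in Tris/NaCl/DTT/glycerol buffer. Each pool held DNA-barcoded human transcription factors, expressed in yeast as GST fusions and captured on glutathione beads, plus a tag-only sample. Binding signal is a hexamer's read frequency for a factor divided by its frequency in the tag-only sample.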
# ELK1 = molecular target: T2, ELK1 (Homo sapiens, UniProt P19419 1-428); details: protein: recombinant; tags: N-terminal GST; dsDNA, one strand shown
# T2 sequence: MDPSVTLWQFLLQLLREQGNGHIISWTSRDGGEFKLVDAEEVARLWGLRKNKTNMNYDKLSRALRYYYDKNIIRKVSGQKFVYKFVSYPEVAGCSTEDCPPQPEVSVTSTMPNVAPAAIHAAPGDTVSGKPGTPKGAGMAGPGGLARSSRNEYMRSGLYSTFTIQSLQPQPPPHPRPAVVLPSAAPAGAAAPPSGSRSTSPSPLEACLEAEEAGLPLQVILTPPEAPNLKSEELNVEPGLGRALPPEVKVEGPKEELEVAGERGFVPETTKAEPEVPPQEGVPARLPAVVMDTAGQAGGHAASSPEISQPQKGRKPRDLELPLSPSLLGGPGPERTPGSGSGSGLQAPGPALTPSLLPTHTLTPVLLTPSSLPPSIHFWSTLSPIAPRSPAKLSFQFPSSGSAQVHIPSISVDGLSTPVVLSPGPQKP
# How it was run: as §1
# GABPA = molecular target: T3, GABPA (Homo sapiens, UniProt Q06546 1-454); details: protein: recombinant; tags: N-terminal GST; dsDNA, one strand shown
# T3 sequence: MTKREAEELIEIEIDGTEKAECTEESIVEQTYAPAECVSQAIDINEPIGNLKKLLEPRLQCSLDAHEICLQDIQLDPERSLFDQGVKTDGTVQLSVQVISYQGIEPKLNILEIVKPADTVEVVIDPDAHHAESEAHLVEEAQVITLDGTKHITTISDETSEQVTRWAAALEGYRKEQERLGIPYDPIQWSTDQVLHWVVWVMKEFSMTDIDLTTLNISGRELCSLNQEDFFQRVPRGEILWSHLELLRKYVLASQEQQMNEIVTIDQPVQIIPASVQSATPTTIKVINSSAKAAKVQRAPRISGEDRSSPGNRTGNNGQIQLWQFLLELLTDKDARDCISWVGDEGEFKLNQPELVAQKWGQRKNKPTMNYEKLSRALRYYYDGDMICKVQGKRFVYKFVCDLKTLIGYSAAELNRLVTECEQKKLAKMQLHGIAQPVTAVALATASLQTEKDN
# How it was run: as §1
# ERG = molecular target: T4, ERG (Homo sapiens, UniProt P11308 1-479); details: protein: recombinant; tags: N-terminal GST; dsDNA, one strand shown
# T4 sequence: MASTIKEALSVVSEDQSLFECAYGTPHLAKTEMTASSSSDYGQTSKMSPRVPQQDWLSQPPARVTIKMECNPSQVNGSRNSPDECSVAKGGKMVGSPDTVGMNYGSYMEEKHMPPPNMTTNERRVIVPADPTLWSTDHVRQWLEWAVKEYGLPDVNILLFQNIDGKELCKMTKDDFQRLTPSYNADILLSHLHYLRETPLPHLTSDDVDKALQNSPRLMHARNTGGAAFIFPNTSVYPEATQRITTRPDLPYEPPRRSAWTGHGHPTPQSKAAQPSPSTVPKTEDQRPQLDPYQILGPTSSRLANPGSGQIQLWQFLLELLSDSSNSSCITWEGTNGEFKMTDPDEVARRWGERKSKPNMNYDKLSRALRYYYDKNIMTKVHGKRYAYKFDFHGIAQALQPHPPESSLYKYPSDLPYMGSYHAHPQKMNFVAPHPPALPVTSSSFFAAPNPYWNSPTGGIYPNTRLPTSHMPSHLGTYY
# How it was run: as §1
# ELF1 = ELF1 (Homo sapiens, UniProt P32519 1-619); details: protein: recombinant; tags: N-terminal GST; dsDNA, one strand shown
# Chain of ELF1 (P32519 whole entry): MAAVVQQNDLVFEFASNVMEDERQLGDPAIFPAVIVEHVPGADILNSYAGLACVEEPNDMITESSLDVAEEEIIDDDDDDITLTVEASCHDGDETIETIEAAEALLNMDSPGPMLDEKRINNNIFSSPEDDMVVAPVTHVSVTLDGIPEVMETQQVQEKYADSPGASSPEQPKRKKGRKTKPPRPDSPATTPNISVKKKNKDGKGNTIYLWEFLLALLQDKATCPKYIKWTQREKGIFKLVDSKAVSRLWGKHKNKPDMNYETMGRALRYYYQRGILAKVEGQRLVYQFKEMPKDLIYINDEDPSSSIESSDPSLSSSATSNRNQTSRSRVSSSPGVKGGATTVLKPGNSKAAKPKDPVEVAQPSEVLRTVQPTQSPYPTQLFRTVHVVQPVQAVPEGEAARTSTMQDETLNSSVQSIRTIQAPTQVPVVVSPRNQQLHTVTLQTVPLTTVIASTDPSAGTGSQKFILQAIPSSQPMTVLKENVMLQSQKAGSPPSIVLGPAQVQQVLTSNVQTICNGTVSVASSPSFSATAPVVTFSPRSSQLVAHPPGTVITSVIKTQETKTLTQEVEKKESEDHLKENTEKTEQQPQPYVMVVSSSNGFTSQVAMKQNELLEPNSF
# How it was run: as §1
# EHF = molecular target: T5, EHF (Homo sapiens, UniProt Q9NZC4 1-300); details: protein: recombinant; tags: N-terminal GST; dsDNA, one strand shown
# T5 sequence: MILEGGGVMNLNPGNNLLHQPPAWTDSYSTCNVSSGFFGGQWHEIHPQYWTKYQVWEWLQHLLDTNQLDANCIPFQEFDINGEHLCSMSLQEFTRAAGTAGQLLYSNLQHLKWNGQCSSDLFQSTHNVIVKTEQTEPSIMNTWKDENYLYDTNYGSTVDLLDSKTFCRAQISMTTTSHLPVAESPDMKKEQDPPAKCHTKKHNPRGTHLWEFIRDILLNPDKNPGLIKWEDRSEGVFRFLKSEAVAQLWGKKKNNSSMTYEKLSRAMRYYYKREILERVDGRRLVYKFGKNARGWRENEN
# How it was run: as §1
# SPI1 = SPI1 (Homo sapiens, UniProt P17947 1-270); details: protein: recombinant; tags: N-terminal GST; dsDNA, one strand shown
# How it was run: as §1
# SPIB = SPIB (Homo sapiens, UniProt Q01892 1-262); details: protein: recombinant; tags: N-terminal GST; dsDNA, one strand shown
# Chain of SPIB (Q01892 whole entry): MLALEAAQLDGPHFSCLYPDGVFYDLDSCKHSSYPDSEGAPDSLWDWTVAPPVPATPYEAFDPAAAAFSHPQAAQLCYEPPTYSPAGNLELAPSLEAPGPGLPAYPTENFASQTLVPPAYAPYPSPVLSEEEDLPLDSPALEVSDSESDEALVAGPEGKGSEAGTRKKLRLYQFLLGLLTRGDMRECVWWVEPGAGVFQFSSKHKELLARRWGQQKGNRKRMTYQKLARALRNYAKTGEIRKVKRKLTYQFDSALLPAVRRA
# How it was run: as §1
# ELK3 = molecular target: T6, ELK3 (Homo sapiens, UniProt P41970 1-407); details: protein: recombinant; tags: N-terminal GST; dsDNA, one strand shown
# T6 sequence: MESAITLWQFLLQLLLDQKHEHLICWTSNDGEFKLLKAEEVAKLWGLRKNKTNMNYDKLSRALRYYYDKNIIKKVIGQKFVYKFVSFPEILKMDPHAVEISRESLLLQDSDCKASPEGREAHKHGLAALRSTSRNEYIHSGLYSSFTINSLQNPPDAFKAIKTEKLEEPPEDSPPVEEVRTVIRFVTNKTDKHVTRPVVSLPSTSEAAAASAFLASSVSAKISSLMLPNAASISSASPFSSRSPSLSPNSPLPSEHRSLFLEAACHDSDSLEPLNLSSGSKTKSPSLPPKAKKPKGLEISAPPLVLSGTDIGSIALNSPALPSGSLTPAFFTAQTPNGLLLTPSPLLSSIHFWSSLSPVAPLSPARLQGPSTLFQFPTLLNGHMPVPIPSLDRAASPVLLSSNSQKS
# How it was run: as §1
# FEV = molecular target: T7, FEV (Homo sapiens, UniProt Q99581 1-238); details: protein: recombinant; tags: N-terminal GST; dsDNA, one strand shown
# T7 sequence: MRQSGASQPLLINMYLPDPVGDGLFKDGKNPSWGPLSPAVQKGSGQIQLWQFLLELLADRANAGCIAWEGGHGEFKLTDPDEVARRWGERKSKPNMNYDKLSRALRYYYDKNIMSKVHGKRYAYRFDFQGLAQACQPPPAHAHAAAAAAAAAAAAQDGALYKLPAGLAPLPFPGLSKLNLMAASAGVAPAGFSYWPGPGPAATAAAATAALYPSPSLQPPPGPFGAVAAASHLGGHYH
# How it was run: as §1
# ETV5 = ETV5 (Homo sapiens, UniProt P41161 1-510); details: protein: recombinant; tags: N-terminal GST; dsDNA, one strand shown
# Chain of ETV5 (P41161 whole entry): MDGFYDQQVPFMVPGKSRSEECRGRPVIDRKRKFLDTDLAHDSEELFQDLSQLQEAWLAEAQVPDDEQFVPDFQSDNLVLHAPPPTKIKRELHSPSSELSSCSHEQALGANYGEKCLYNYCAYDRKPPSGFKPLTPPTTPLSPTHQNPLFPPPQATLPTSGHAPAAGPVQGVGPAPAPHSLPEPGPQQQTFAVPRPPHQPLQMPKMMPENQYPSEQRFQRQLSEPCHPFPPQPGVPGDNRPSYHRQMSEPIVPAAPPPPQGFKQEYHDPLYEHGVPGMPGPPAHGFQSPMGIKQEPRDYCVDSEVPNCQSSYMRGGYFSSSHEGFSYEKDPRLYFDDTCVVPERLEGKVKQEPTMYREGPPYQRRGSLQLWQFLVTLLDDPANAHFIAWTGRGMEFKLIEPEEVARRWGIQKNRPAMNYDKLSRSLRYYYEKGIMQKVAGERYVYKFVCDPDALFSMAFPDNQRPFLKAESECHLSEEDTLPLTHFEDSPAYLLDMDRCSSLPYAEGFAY
# How it was run: as §1
# HSF1 = HSF1 (Homo sapiens, UniProt Q00613 1-529); details: protein: recombinant; tags: N-terminal GST; chain copies: 3; dsDNA, one strand shown
# Chain of HSF1 (Q00613 whole entry): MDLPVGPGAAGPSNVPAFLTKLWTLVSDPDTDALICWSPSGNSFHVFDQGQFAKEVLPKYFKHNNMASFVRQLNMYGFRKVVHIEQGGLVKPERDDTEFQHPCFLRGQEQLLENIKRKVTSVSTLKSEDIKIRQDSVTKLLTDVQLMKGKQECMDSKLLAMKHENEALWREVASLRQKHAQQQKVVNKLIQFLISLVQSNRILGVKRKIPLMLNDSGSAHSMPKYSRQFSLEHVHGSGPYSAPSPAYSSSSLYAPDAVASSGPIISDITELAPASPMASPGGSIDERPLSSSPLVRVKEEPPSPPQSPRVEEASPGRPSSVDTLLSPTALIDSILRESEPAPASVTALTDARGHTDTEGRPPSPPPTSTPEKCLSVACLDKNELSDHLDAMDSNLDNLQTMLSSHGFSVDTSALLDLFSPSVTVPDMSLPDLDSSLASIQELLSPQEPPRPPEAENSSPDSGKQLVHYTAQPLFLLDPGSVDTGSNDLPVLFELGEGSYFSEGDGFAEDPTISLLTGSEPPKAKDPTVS
# How it was run: as §1
# SPIC = molecular target: T8, SPIC (Homo sapiens, UniProt Q8N5J4 1-248); details: protein: recombinant; tags: N-terminal GST; dsDNA, one strand shown
# T8 sequence: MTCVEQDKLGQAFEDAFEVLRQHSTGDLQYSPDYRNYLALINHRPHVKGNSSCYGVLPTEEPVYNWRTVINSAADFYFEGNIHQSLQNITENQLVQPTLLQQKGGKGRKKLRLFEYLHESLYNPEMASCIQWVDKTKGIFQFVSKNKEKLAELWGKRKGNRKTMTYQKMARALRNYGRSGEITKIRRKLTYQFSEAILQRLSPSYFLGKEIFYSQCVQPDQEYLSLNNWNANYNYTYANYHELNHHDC
# How it was run: as §1
# ELF4 = ELF4 (Homo sapiens, UniProt Q99607 1-663); details: protein: recombinant; tags: N-terminal GST; dsDNA, one strand shown
# Chain of ELF4 (Q99607 whole entry): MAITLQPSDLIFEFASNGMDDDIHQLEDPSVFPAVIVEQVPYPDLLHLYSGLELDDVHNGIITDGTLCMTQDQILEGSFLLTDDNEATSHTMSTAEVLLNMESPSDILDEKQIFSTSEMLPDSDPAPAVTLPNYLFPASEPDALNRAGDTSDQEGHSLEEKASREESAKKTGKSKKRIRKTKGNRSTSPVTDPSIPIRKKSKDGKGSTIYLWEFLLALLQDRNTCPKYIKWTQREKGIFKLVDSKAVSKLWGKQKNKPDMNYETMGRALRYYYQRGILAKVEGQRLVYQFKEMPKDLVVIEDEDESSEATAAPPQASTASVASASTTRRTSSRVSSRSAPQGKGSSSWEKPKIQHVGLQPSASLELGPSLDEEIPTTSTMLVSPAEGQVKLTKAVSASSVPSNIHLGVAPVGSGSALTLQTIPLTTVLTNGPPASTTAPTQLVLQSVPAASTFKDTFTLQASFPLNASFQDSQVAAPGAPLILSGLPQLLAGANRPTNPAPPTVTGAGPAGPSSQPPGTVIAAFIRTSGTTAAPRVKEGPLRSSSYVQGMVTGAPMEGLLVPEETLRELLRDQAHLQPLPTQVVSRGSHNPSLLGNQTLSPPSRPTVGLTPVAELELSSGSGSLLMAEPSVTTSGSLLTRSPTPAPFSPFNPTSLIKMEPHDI
# How it was run: as §1
# ELK4 = molecular target: T9, ELK4 (Homo sapiens, UniProt P28324-2 1-405); details: protein: recombinant; tags: N-terminal GST; dsDNA, one strand shown
# T9 sequence: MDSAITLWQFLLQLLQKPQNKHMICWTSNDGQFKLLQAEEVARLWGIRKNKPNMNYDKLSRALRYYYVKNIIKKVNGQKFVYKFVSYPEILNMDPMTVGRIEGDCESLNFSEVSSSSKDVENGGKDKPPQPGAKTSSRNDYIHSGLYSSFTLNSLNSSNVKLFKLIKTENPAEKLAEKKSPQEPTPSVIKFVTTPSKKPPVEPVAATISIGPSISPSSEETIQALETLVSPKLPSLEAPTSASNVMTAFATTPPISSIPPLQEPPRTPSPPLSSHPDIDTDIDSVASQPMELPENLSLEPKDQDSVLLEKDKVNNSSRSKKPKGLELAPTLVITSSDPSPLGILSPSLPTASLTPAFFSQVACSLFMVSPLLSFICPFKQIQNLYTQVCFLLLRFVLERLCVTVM
# How it was run: as §1
# ETV2 = molecular target: T10, ETV2 (Homo sapiens, UniProt O00321 1-342); details: protein: recombinant; tags: N-terminal GST; dsDNA, one strand shown
# T10 sequence: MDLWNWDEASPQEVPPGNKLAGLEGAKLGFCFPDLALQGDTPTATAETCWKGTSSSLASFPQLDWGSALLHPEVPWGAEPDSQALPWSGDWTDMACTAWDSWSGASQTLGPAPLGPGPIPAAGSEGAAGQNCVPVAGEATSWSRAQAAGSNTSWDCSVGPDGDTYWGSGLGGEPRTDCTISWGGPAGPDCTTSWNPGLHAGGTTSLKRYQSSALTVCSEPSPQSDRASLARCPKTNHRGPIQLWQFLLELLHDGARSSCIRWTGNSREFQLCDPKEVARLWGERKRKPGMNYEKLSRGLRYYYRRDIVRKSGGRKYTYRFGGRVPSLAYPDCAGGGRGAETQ
# How it was run: as §1
# ELF3 = molecular target: T11, ELF3 (Homo sapiens, UniProt P78545 1-371); details: protein: recombinant; tags: N-terminal GST; dsDNA, one strand shown
# T11 sequence: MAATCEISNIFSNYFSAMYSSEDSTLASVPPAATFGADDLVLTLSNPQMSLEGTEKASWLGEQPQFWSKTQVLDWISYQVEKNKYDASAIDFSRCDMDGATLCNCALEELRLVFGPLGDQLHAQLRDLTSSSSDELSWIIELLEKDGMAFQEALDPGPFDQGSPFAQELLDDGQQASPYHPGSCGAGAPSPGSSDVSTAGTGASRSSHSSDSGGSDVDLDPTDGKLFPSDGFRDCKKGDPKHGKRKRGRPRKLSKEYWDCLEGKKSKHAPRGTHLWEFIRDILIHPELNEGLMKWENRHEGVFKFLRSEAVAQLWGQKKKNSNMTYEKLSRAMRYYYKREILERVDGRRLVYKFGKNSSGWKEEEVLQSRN
# How it was run: as §1
# CRX = CRX (Homo sapiens, UniProt O43186 1-299); details: protein: recombinant; tags: N-terminal GST; dsDNA, one strand shown
# Chain of CRX (O43186 whole entry): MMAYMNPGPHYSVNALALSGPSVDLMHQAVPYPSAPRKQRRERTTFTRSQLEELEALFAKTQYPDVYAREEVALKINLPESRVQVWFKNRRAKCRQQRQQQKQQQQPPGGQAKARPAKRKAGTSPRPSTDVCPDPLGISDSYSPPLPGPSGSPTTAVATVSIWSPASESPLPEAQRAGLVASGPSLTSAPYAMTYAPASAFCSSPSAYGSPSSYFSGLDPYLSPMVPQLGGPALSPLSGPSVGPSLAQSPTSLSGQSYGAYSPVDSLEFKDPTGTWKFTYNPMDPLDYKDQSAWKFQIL
# How it was run: as §1
# ETV1 = ETV1 (Homo sapiens, UniProt P50549 1-477); details: protein: recombinant; tags: N-terminal GST; dsDNA, one strand shown
# Chain of ETV1 (P50549 whole entry): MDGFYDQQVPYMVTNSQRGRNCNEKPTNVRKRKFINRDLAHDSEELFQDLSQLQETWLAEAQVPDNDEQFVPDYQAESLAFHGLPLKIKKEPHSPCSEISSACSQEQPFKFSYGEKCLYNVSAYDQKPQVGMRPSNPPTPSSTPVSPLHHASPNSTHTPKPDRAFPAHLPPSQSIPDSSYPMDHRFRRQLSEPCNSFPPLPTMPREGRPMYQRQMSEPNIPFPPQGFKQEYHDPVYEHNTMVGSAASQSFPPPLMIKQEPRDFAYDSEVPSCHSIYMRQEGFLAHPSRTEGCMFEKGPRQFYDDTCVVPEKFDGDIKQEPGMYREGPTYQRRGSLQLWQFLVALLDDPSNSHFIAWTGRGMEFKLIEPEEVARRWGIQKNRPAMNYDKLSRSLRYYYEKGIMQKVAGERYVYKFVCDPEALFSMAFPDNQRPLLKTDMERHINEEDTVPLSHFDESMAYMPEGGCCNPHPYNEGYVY
# How it was run: as §1
sequence,measurement,setting,value
AAAACT,binding signal,FLI1,"1.23 fold enrichment (6-mer frequency, TF over GST control)"
same,binding signal,ELK1,"1.16 fold enrichment (6-mer frequency, TF over GST control)"
same,binding signal,GABPA,"1.15 fold enrichment (6-mer frequency, TF over GST control)"
same,binding signal,ERG,"1.17 fold enrichment (6-mer frequency, TF over GST control)"
same,binding signal,ELF1,"1.25 fold enrichment (6-mer frequency, TF over GST control)"
same,binding signal,EHF,"1.24 fold enrichment (6-mer frequency, TF over GST control)"
same,binding signal,SPI1,"1.17 fold enrichment (6-mer frequency, TF over GST control)"
same,binding signal,SPIB,"1.23 fold enrichment (6-mer frequency, TF over GST control)"
same,binding signal,ELK3,"1.19 fold enrichment (6-mer frequency, TF over GST control)"
same,binding signal,FEV,"1.16 fold enrichment (6-mer frequency, TF over GST control)"
same,binding signal,ETV5,"1.15 fold enrichment (6-mer frequency, TF over GST control)"
same,binding signal,HSF1,"1.18 fold enrichment (6-mer frequency, TF over GST control)"
same,binding signal,SPIC,"1.23 fold enrichment (6-mer frequency, TF over GST control)"
same,binding signal,ELF4,"1.21 fold enrichment (6-mer frequency, TF over GST control)"
same,binding signal,ELK4,"1.1 fold enrichment (6-mer frequency, TF over GST control)"
same,binding signal,ETV2,"1.19 fold enrichment (6-mer frequency, TF over GST control)"
same,binding signal,ELF3,"1.12 fold enrichment (6-mer frequency, TF over GST control)"
same,binding signal,CRX,"1.16 fold enrichment (6-mer frequency, TF over GST control)"
same,binding signal,ETV1,"1.13 fold enrichment (6-mer frequency, TF over GST control)"
